# In PMC5540273 (PLoS ONE, 2017):
# Columns and labels:
# Conditions in all cases: concentration: 1 μM, replicates: in singlicate; n = 1
# [1] = system: T1, RSK1(Kin.Dom.1-N-terminal)
# T1 construct: gene RPS6KA1
# [2] = system: T2, RSK1(Kin.Dom.2-C-terminal)
# T2 construct: gene RPS6KA1
# [3] = system: T3, RSK2(Kin.Dom.1-N-terminal)
# T3 construct: gene RPS6KA3
# [4] = system: T4, RSK2(Kin.Dom.2-C-terminal)
# T4 construct: gene RPS6KA3
# [5] = system: T5, RSK3(Kin.Dom.1-N-terminal)
# T5 construct: gene RPS6KA2
# [6] = system: T6, RSK3(Kin.Dom.2-C-terminal)
# T6 construct: gene RPS6KA2
# [7] = system: T7, RSK4(Kin.Dom.1-N-terminal)
# T7 construct: gene RPS6KA6
# [8] = system: T8, RSK4(Kin.Dom.2-C-terminal)
# T8 construct: gene RPS6KA6
# S6K1 = system: S6K1
# SBK1 = system: SBK1
# SGK2 = system: SGK2
# SGK3 = system: SGK3
# SGK = system: SGK
# SIK2 = system: SIK2
# SIK = system: SIK
# SLK = system: SLK
# SNARK = system: T9, SNARK
# T9 construct: gene NUAK2
# SNRK = system: SNRK
# SRC = system: SRC
# SRMS = system: SRMS
# 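Also: KINOMEscan kinase panel screen.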
SMILES,%Inh [1] [%],%Inh [2] [%],%Inh [3] [%],%Inh [4] [%],%Inh [5] [%],%Inh [6] [%],%Inh [7] [%],%Inh [8] [%],%Inh (S6K1) [%],%Inh (SBK1) [%],%Inh (SGK2) [%],%Inh (SGK3) [%],%Inh (SGK) [%],%Inh (SIK2) [%],%Inh (SIK) [%],%Inh (SLK) [%],%Inh (SNARK) [%],%Inh (SNRK) [%],%Inh (SRC) [%],%Inh (SRMS) [%]
COc1cc(Nc2ccnc3ccc(C(F)(F)F)cc23)cc(OC)c1OC [GW577382],18,0,98.3,32,4,20,0,21,1,5,0,0,10,25,31,24,0,0,36,0
Nc1ncnc2c1ncn2-c1cccc(F)c1 [SKF-97560],31,0,23,0,9,0,21,0,36,25,38,0,37,0,1,18,13,20,22,14
O=c1cc(N2CCOCC2)nc2n(Cc3ccc(F)c(Cl)c3)ccn12 [GSK2297099],19,10,0,0,27,0,0,11,0,0,0,19,0,0,0,0,20,0,0,0
CCn1c(-c2nonc2N)nc2ccccc21 [SB-693162/GW549034],6,4,41,3,4,19,48,15,43,22,12,62,12,0,10,20,51,40,0,0
O=C(Nc1n[nH]c2cc(-c3ccccc3F)ccc12)C1CC1 [SB-733371],32,0,34,0,0,0,0,0,0,17,11,12,5,5,0,1,1,0,0,14
COc1cccc(C2=C(N(C)c3ccccc3)C(=O)NC2=O)c1 [SB-334865],0,0,0,5,11,5,0,19,10,0,0,3,0,0,0,13,0,0,0,0
Nc1ncnc2c1ncn2-c1cccc2ccccc12 [SKF-97184],16,16,38,0,0,36,11,0,15,28,21,4,35,0,0,0,0,2,8,17
Cc1c(Cn2c(C)nn3c(=O)cc(N4CCO[C@H](C)C4)nc23)cccc1C(F)(F)F [GSK2373690],49,0,9,0,22,0,0,0,9,28,13,0,26,0,1,18,0,0,1,0
COC(=O)c1c(-c2ccccc2)c2cc(Br)ccc2c(=O)n1Cc1ccc(S(C)(=O)=O)cc1,3,14,0,9,14,0,24,6,0,5,21,23,14,0,22,0,20,11,8,0
O=C1NC(=O)C(c2ccccc2)=C1Nc1cccc(O)c1 [SB-390534],19,0,24,0,0,0,14,7,11,27,9,20,11,0,0,51,16,0,0,17
Cc1cccc(-c2nc(Nc3ccc4c(cnn4C)c3)c3ccccc3n2)n1 [GW876731],32,0,26,0,24,0,8,0,0,10,37,3,0,0,0,2,21,0,11,0
CCS(=O)c1ccc(-c2coc3ccc(-c4nnc(C)o4)cc23)cc1 (stereo not drawn),0,18,5,0,3,11,18,6,8,0,13,23,7,5,13,0,30,0,0,0
COc1cc(Nc2nccc(N3CCC(NC(=O)C4COc5ccccc5O4)C3)n2)cc(OC)c1OC (stereo not drawn) [GSK1379761],3,4,0,24,0,12,0,2,0,20,0,0,17,0,0,17,23,0,53,11
Cc1nn2c(=O)cc(N3CCOCC3)nc2n1Cc1cccc(Cl)c1Cl [GSK2342769],0,0,9,3,25,0,5,0,1,14,0,0,0,0,0,4,0,0,4,0
Cc1nnc(-c2ccc(C)c(-c3ccc(C(=O)O)cc3)c2)o1 [GW608005],2,2,0,2,3,0,0,2,10,4,0,0,0,0,0,0,5,0,0,0
COc1ccc(-c2coc3ccc(-c4nnc(SCc5cccc(C#N)c5)o4)cc23)cc1,16,24,9,0,16,18,26,24,2,0,0,21,0,0,17,18,30,18,3,0
COc1ccc(-c2cc3c(C)nc(N)nc3n([C@H]3CC[C@H](O)CC3)c2=O)cn1,6,0,0,0,0,0,0,0,0,0,0,0,0,0,0,0,0,0,0,0
CN1C(=O)C(Nc2cc(Cl)c(O)c(Cl)c2)=C(c2ccc(Cl)cc2)C1=O [SB-404321],0,0,5,0,0,9,0,0,17,0,0,0,0,0,0,0,0,0,0,0
Cc1cc(Nc2nc(-c3cccc(C)n3)nc3ccccc23)ccn1 [GW872411],23,0,24,0,0,7,0,0,7,0,0,0,0,23,0,0,0,0,0,13
CN1C(=O)C(Nc2ccccc2)=C(c2ccccc2)C1=O [SB-300079],8,0,37,0,0,0,10,12,0,0,0,11,7,7,3,0,12,0,0,21
Cc1nnc(-c2ccc3ncn(-c4ccc(S(C)=O)cc4)c3c2)o1 (stereo not drawn),19,21,4,0,0,18,0,32,0,0,0,0,0,13,20,14,0,0,5,0
